Data on nine compounds can be found in PubChem BioAssay (NCATS).

Values without a mark were called inactive. Inconclusive results are not listed. Calls of active or inactive are those of the source. Unless noted, calls come from the whole dose curve; as a rule, active = well fitted curve in the direction sought with a large enough effect; inconclusive = small, poorly fitted or top-dose-only effect, or another doubt; inactive = no such curve, though single readings can be large; an effect the other way counts as inactive or inconclusive.

Test [1] has as its target Lysosomal acid glucosylceramidase (Homo sapiens) (UniProt P04062). The experiment in a line: Glucocerebrosidase-p2 (AID 348; in the data active = potency below about 10 µM; note: potency is the fitted concentration of half-maximal effect). As to conditions: purified GBA, blue fluorogenic substrate, 40 min. The method, boiled down: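 Normal human glucocerebrosidase (0.2 nM) with blue fluorogenic substrate (80 uM final) in citrate/phosphate pH 5.9 with 10mM sodium taurocholate, 0.01% tween-20; 40 min RT, NaOH/glycine stop; fluorescence Ex 365/Em 440; AC50 from a titration from 0.6 nM upwards.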

Test [2] concerns the target Cytochrome P450 1A2 (Homo sapiens) (UniProt P05177). The experiment in a line: p450-cyp1a2 (AID 410; calls by dose curve; note: potency is the fitted concentration of half-maximal effect;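 for activity change, negative = inhibition: -100% = full effect of reference inhibitor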). The conditions noted are these: recombinant CYP1A2, luciferin-ME demethylation, luminescence; series mostly up to 57 µM. The method, boiled down:
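20nM CYP1A2, 100uM Luciferin-ME (=Km), 100mM KPO4; cpd 10 min RT; +NADPH regen, 60 min RT; stop/detect 20 min; luminescence. Normalized to furafylline 57 uM = full inhibition.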

Test [3] can be described thus: NFAT Signaling Pathway (AID 444; active = well fitted curve in either direction with a large enough effect, not every such curve was filed as active;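 note: carbachol stimulus at about its EC50 of 1 µM final; % is set by controls: 0 for no effect and ±100 for the full control effect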). As to conditions: Jurkat NFAT-bla M1, carbachol, beta-lactamase ratio, 5 h; at 7.69 µM (top of the series) unless noted. Summed up:
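Jurkat cells with NFAT-driven β-lactamase reporter and co-expressed M1 receptor, stimulated with carbachol (final 1 uM, ~EC50), compound titration, 5 h at 37 °C. CCF4 loaded 1 h at RT; 460/530 nm ratio gave %activity and AC50.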

Test [4] in a line: Stat Signaling Pathway (AID 446; active = well fitted curve in either direction with a large enough effect, not every such curve was filed as active;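 note: ME-180 cervical cancer cells given 40 pM IL-6 alongside compound; SIE-controlled beta-lactamase reporter measured as 460/530 nm FRET emission ratio; % is set by controls: 0 for no effect and ±100 for the full control effect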). The conditions noted are these: ME-180 SIE beta-lactamase reporter, IL-6 stimulated, 5 h; at 7.69 µM (top of the series) unless noted. Summed up: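 FRET read-out (405 nm excitation, 460/530 nm emission) of a beta-lactamase reporter under a STAT-inducible element in ME-180 cervical carcinoma cells. Cells with compound receive 40 pM IL-6 for 5 h. Values are normalised to AC90 stimulation and AC90 JAK-inhibitor controls.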

Test [5] has as its target Glucocorticoid receptor (Homo sapiens) (UniProt P04150). Put plainly: GR-GFP Redistribution (AID 450;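 active = compounds whose dose series gives a full or clear partial fitted curve of increased nuclear translocation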; note: potency is the fitted concentration of half-maximal effect). The conditions noted are these: U2OS GR-GFP nuclear translocation, laser cytometry, 2 h.
For test [6] the target is unchanged. The experiment in a line: GR-EFC Redistribution (AID 451; calls by dose curve; note: potency is the fitted concentration of half-maximal effect). As to conditions: CHO-K1 GR-EFC translocation, beta-gal luminescence, 2 h. Summed up:
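CHO-K1 cells expressing nuclear EA and GR-ED fragments of b-gal; compounds titrated up to 46 uM final, 2 h at 37 C. GR nuclear translocation read as complemented b-gal luminescence after 1 h RT detection.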

For test [7], the target named is Mitogen-activated protein kinase 10 (Mus musculus) (UniProt Q61831). The experiment in a line: JNK3 AlphaScreen Assay (AID 530; active = well fitted curve in either direction with a large enough effect, not every such curve was filed as active;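 note: kinase came from lysate of stimulated human HepG2 cells; signal reports phosphorylation of biotinylated GST-cJun 1-79 at Ser73 with 10 µM ATP; % is set by controls: 0 for no effect and ±100 for the full control effect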). The conditions noted are these: JNK3 lysate, c-Jun phosphorylation; series mostly up to 57.1 µM. The method, boiled down:
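HepG2 lysate (IL-1b/TNFa pre-activated) + biotin-GST-cJun 1-79 + anti-pSer73 cJun; cpd titration, 15 min RT; ATP 10 uM start; Tris pH 7.6, MgCl2, DTT, vanadate; beads in EDTA buffer; AlphaScreen.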
In general terms: In Alpha technology, singlet oxygen from a donor bead excites a nearby acceptor bead.

Test [8] addresses 3',5'-cyclic-AMP phosphodiesterase 4B (Homo sapiens) (UniProt Q07343). The experiment in a line: qHTS Assay for Inhibitors of PDE-IV (AID 607; active = well fitted activation curve with a large enough effect in the main read-out, with a control signal flat, not every such curve was filed as active; note: % of control where 0% means no effect). As to conditions: HEK293 ACTOne CNG channel cells, membrane potential fluorescence; series mostly up to 22.9 µM. Summed up:
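Cell-based read-out of cAMP via a modified cyclic nucleotide-gated channel and membrane potential dye (535/590 nm) in HEK293 cells expressing PDE4 endogenously. Compounds tested up to 22.9 uM final; 100 uM RO 20-1724 reference.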
In general terms: qHTS replaces the single test concentration by a dilution series.

Test [9] has as its target Cytochrome P450 2C9 (Homo sapiens) (UniProt P11712). Put plainly: qHTS Assay for Inhibitors and Substrates of Cytochrome P450 2C9 (AID 883). Note: nearly all actives have a fitted effect of over 60% in size. Note: potency is the fitted concentration of half-maximal effect. The conditions noted are these: recombinant CYP2C9, luciferin-H luminescence, 60 min; series mostly up to 57.1 µM. The method, boiled down: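 Human CYP2C9 (10nM) with Luciferin-H at 100uM (its KM) in 25mM KPO4; compound preincubated 10 min at 37C, then NADPH regeneration for 60 min at 37C. Luciferin read by luminescence after detection reagent; normalized to 57uM sulphaphenazole as full inhibition.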

In test [10] the target is Cytochrome P450 2C19 (Homo sapiens) (UniProt P33261). Put plainly: qHTS Assay for Inhibitors and Substrates of Cytochrome P450 2C19 (AID 899). Note: nearly all actives have a fitted effect of over 60% in size. Note: potency is the fitted concentration of half-maximal effect. The conditions noted are these: recombinant CYP2C19, luciferin-H EGE luminescence; series mostly up to 57.1 µM. Summed up: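 5 nM human CYP2C19 with 10uM Luciferin-H EGE (at KM) in 50mM KPO4, compound preincubated 10 min at 37C, then NADPH regeneration for 60 min at 37C. Luciferin read by luminescence after detection reagent; normalized to 57uM ketoconazole as full inhibition.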
Cytochrome P450 2C19 (Homo sapiens), sequence (P33261 whole entry, looked up): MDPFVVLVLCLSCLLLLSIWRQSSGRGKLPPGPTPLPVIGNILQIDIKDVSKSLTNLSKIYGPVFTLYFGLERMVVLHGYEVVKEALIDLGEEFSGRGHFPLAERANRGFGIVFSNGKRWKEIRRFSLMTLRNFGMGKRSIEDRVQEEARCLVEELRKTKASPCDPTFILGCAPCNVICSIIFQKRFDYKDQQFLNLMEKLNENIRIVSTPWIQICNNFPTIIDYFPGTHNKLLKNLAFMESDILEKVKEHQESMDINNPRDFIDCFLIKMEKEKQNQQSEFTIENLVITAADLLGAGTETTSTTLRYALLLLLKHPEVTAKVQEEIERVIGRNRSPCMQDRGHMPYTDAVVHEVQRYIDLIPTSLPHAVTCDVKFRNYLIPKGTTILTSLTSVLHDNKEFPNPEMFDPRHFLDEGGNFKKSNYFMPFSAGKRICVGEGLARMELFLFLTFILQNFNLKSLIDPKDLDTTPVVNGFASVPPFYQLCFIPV

Test [11] can be described thus: qHTS Assay for Identification of Small Molecule Agonists for Hypoxia Response Element Signaling Pathway (AID 914; active = well fitted activation curve with a large enough effect in the signal ratio, with a control signal flat, not every such curve was filed as active; the % refers to the signal ratio; note: potency is the fitted concentration of half-maximal effect; for activation: % of control where 0% means no effect). As to conditions: ME-180 (cervical carcinoma) HRE-bla reporter, beta-lactamase ratio, CoCl2, 17 h; activation: hits give high values. The method, boiled down: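 Compounds in a titration series were added to ME-180 reporter cells alongside an EC50 level of CoCl2. After 17 hours, beta-lactamase activity was read as the 460nm/530nm emission ratio of CCF4, giving AC50 values.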

The nature of test [12]: Primary qHTS for small molecule stabilizers of the endoplasmic reticulum resident proteome: Secreted ER Calcium Modulated Protein (SERCaMP) assay (AID 1508630). Note: % is set by controls: 0 for no effect and ±100 for the full control effect. As to conditions: SH-SY5Y GLuc-SERCaMP (Gaussia luciferase released on ER calcium loss) secretion, thapsigargin, luminescence; series mostly up to 38.4 µM. Summed up:
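The SH-SY5Y reporter protocol was run at 3 concentrations up to 38.3 uM (primary) or 11 concentrations (follow-up): 16 h compound, 100 nM thapsigargin for 4 h, then extracellular luciferase luminescence.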

Test [13] addresses Cytochrome P450 3A4 (Homo sapiens) (UniProt P08684). The experiment in a line: qHTS Assay for Inhibitors and Substrates of Cytochrome P450 3A4 (AID 884). Note: potency is the fitted concentration of half-maximal effect; nearly all actives have a fitted effect of over 50% in size. The conditions noted are these: recombinant CYP3A4, Luciferin-PPXE luminescence; series mostly up to 57.1 µM. Summed up:
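Luminescent readout of luciferin produced by CYP3A4 (20 nM) dealkylation of Luciferin-PPXE, 25 uM (its KM). NADPH-driven reaction ran 60 min at RT after 10 min compound preincubation; data scaled to 57 uM ketoconazole as 100% inhibition.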

The target is the same in test [14]. The experiment in a line: qHTS Assay for Activators of Cytochrome P450 3A4 (AID 885). Note: nearly all actives have a fitted effect of over 65% in size. The conditions noted are these: recombinant CYP3A4, Luciferin-PPXE luminescence, 60 min; series mostly up to 57.1 µM. Summed up:
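Luminescent readout of luciferin formed from 25 uM Luciferin-PPXE (KM level) by 20 nM CYP3A4 in 200 mM KPO4, with 60 min NADPH-driven reaction at room temperature after 10 min compound exposure. Ketoconazole (57 uM) defined 100% inhibition.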

Test [15] addresses Ubiquitin carboxyl-terminal hydrolase 1 (Homo sapiens) (UniProt O94782). Put plainly: Inhibitors of USP1/UAF1: Pilot qHTS (AID 504865).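 Note: rhodamine fluorescence freed from ubiquitin-rhodamine substrate followed over time; top concentration of the series differs between compounds; % is set by controls: 0 for no effect and ±100 for the full control effect; nearly all actives have a fitted effect of over 35% in size.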 The conditions noted are these: purified USP1/UAF1, Ub-rhodamine cleavage fluorescence; series mostly up to 54.9 µM. The method, boiled down: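 Deubiquitinase activity followed as kinetic rhodamine fluorescence release from 150 nM Ub-Rho. 1 nM USP1/UAF1 with compound, after 15 min room-temperature preincubation, in HEPES pH 7.8 buffer containing TCEP, EDTA, BSA and Tween-20.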

Glucocorticoid receptor (Homo sapiens), sequence (P04150 whole entry, looked up): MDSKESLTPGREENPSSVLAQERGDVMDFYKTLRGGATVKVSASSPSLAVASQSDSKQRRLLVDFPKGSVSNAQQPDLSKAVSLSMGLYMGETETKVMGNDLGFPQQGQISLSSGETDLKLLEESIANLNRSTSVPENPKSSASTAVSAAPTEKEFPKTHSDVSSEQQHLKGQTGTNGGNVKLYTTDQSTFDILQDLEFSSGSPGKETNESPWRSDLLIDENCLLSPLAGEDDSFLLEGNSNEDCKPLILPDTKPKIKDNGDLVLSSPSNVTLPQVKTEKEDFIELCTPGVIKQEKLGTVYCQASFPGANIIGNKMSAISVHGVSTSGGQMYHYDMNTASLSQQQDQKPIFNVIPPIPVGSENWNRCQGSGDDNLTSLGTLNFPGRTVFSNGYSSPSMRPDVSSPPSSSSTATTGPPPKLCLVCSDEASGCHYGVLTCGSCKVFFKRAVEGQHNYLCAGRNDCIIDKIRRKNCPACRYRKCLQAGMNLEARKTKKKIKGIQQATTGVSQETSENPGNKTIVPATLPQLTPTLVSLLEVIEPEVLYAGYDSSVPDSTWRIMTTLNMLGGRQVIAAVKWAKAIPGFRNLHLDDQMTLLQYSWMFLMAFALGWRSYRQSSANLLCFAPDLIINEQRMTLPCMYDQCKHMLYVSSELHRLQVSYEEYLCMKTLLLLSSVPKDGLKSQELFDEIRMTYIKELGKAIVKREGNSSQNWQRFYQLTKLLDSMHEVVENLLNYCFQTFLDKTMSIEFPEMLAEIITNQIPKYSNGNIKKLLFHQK
Cytochrome P450 3A4 (Homo sapiens), sequence (P08684 whole entry, looked up): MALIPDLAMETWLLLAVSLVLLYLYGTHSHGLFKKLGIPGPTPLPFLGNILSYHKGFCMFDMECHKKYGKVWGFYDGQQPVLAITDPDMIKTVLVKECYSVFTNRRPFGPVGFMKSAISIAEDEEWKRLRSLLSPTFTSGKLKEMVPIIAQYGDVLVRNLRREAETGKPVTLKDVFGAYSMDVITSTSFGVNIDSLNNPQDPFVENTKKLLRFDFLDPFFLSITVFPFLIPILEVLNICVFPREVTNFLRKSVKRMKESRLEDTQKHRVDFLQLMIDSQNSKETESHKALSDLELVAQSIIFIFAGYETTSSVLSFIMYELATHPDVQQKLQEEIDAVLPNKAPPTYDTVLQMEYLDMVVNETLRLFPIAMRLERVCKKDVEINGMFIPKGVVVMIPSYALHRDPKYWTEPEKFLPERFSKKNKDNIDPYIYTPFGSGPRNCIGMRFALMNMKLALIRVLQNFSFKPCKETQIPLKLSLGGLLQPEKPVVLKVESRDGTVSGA
3',5'-cyclic-AMP phosphodiesterase 4B (Homo sapiens), sequence (Q07343 whole entry, looked up): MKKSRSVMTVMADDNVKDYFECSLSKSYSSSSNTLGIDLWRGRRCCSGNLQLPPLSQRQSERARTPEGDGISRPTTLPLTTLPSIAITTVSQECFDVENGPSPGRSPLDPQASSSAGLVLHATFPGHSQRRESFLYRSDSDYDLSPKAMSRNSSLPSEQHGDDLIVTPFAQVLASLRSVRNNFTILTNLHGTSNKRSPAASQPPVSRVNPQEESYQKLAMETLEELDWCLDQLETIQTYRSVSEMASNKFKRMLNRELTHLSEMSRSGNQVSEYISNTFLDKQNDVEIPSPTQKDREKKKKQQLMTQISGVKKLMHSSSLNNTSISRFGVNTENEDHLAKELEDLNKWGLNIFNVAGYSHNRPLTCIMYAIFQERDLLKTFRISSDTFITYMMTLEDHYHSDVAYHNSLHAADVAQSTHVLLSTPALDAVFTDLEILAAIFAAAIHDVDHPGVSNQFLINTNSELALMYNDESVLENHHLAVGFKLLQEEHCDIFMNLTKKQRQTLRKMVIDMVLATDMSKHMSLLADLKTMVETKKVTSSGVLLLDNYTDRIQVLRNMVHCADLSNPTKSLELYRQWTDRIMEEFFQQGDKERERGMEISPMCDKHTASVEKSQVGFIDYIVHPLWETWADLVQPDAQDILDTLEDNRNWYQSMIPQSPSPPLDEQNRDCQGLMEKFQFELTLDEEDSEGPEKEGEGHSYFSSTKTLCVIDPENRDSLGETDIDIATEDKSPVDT
Lysosomal acid glucosylceramidase (Homo sapiens), sequence (P04062 whole entry, looked up): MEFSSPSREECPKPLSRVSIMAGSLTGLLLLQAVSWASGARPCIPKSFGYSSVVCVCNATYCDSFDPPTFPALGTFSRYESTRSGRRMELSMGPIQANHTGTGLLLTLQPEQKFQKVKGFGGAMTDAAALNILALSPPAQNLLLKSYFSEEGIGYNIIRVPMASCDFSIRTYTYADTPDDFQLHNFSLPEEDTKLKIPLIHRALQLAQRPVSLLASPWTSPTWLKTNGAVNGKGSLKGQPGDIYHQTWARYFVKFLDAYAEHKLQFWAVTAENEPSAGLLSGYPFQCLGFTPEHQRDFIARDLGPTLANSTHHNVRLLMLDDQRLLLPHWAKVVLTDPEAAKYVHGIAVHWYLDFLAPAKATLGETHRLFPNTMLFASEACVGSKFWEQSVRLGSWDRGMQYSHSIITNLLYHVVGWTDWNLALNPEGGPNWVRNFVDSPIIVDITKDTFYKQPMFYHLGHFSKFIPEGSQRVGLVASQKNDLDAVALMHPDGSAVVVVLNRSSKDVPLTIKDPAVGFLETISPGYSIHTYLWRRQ
Cytochrome P450 1A2 (Homo sapiens), sequence (P05177 whole entry, looked up): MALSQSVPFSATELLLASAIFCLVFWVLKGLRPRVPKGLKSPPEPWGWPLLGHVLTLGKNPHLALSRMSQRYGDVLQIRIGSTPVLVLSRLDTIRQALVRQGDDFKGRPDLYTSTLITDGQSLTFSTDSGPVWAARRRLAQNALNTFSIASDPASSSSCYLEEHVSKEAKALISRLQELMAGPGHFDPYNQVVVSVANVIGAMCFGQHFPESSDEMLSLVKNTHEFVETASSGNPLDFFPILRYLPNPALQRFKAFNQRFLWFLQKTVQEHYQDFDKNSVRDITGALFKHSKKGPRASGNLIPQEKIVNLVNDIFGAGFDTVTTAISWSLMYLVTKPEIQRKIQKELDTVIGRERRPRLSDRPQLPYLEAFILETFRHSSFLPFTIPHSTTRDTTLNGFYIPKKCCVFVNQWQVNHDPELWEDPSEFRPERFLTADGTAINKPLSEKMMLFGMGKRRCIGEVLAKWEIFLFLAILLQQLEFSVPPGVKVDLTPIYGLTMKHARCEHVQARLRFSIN
Cytochrome P450 2C9 (Homo sapiens), sequence (P11712 whole entry, looked up): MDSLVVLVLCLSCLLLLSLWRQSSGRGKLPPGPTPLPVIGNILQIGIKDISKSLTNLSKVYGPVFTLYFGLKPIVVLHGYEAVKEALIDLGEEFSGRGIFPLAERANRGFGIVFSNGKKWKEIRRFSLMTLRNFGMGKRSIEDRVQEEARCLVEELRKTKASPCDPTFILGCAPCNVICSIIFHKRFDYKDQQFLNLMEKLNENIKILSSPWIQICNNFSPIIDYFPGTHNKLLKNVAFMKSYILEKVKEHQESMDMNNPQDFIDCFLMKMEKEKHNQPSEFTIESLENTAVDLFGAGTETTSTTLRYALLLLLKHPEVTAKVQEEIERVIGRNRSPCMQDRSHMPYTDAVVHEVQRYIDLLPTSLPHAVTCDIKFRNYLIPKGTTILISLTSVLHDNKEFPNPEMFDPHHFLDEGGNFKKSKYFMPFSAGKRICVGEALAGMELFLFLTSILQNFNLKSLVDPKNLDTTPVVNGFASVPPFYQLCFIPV
Ubiquitin carboxyl-terminal hydrolase 1 (Homo sapiens), sequence (O94782 whole entry, looked up): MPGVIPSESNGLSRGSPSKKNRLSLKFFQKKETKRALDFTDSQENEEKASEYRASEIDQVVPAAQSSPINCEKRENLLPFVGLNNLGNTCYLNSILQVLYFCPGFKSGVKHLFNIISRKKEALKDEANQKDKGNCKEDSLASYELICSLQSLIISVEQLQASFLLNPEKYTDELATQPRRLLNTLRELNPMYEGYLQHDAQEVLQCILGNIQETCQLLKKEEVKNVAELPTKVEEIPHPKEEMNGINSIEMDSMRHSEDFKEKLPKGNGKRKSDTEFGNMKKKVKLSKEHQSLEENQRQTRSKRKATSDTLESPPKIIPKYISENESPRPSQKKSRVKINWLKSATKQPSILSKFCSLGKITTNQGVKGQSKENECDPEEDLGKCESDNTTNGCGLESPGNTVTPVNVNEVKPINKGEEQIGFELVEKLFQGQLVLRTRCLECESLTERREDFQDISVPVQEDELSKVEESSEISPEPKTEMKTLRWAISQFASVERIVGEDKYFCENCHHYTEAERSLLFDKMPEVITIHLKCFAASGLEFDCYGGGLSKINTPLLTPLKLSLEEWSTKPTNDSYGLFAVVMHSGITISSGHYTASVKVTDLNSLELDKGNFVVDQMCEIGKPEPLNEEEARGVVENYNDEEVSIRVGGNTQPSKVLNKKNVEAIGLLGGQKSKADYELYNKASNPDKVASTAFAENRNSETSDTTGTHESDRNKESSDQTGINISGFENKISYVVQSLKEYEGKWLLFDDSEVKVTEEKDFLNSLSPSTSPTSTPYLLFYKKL

Regarding `COc1ncc2nc(C)c(=O)n(CCC#N)c2n1`, the Potency in [1] was greater than 11.4 µM; in test [2], 15.8 µM (active); in test [5] it was greater than 9.22 µM; in test [6] it was greater than 46 µM. Further, the activity change, negative = inhibition in test [3] was -6.19%. Moreover, in test [4], the activity, negative = inhibition is -5.09%. The Potency result in [7], in test [8], in [9] and in [10] was “inactive” each time. Besides, in test [11], the activation is 7.94%. In [12], the result was inactive.
As to `COc1ccc(Oc2ncc3nc(-c4cccs4)c(=O)n(Cc4cccc(OC)c4)c3n2)cc1`, the Potency in test [1] is greater than 11.4 µM; in test [5], greater than 9.22 µM; in test [6], greater than 46 µM; in test [13], 3.98 µM (active); in [11], 3.16 µM (active). For the same compound, the Potency entry in test [2] and in test [14] was “inactive” throughout. The activity change, negative = inhibition in test [3] was -5.95%. The outcome in test [12] was inactive.
For the compound `Cc1nc2cnc(Oc3cccc(Cl)c3)nc2n(CCc2ccccc2)c1=O`, the Potency in test [1] was greater than 11.4 µM; in test [2], 12.6 µM (active); in test [5], greater than 9.22 µM; in test [6], greater than 46 µM. Besides, the activity, negative = inhibition in test [4] was 18.7%. In addition, the Potency entry in test [7] is “inactive”. For the same compound, in test [12], the result was inactive.
For the compound `O=c1c(-c2cccs2)nc2cnc(Oc3cccc(Cl)c3)nc2n1C[C@H]1CCCO1`, the Potency in [1] is greater than 11.4 µM; in [2] it was 3.16 µM (active); in [5], greater than 9.22 µM; in test [6] it was greater than 46 µM; in test [9], 3.16 µM (active); in test [11], 3.16 µM (active). The Potency entry in test [8] and in test [14] was “inactive” throughout. In addition, the result in test [12] was inactive.
With `CCNc1ncc2nc(-c3cc(F)cc(F)c3)c(=O)n(Cc3cccs3)c2n1`, the Potency in test [1] was greater than 11.4 µM; in [2] it was 5.01 µM (active); in test [5], greater than 9.22 µM; in [6], greater than 46 µM; in [11], 0.794 µM (active). Also, the activity, negative = inhibition in test [4] is 135% [activator] (active). Moreover, the Potency result in test [7] and in test [14] was “inactive” throughout. Besides, the result in test [12] was inactive.
As to `CCNc1ncc2nc(-c3ccc(Cl)cc3)c(=O)n(-c3ccccc3)c2n1`, the Potency in [1] was greater than 11.4 µM; in test [2] it was 1 µM (active); in [5], greater than 9.22 µM; in test [6] it was greater than 46 µM. For the same compound, in test [7], the Potency result was “inactive”. Further, the outcome in test [12] was inactive.
For `CCNc1ncc2ncc(=O)n(CCc3ccccc3)c2n1`, the Potency in test [1] is greater than 11.4 µM; in test [2] it was 1 µM (active); in [5], greater than 9.22 µM; in test [6], greater than 46 µM; in [10], 631 nM (active). Also, the activity change, negative = inhibition in test [3] was 9.34%. Besides, in test [4], the activity, negative = inhibition is -25.4%. In addition, the Potency entry in test [7], in [8] and in test [14] was “inactive” each time. In addition, the outcome in test [12] was inactive.
As to `CN(C)C(=O)c1ccc(-c2ccc3ncnc(Nc4ccccc4)c3c2)cc1`, the Potency in test [1] is greater than 11.4 µM; in test [2], 15.8 µM (active); in test [5], greater than 46 µM; in test [6], greater than 46 µM. Further, the activity, negative = inhibition in test [4] is 0.91%. Besides, the Potency entry in test [7], in [8], in test [14] and in test [15] was “inactive” throughout. Moreover, the outcome in [12] was inactive.
As for `O=C(c1cnccn1)N1CCC2(CC1)CN(c1cccc(-c3ccccc3)c1)C2`, the Potency is greater than 11.4 µM in [1], 15.8 µM (active) in test [2] and greater than 46 µM in test [6]. The activity change, negative = inhibition in [3] was -5.73%. For the same compound, the Potency entry in [8] and in [14] was “inactive” in each case. The outcome in test [12] was inactive.
